Assay results from PubChem BioAssay (NCI).
Compounds without any hit were thinned out: in the full panel of roughly 83,000, 20% have a hit.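 Assay: single dose, 48 h. Readout: percent growth (0 = no net growth; negative = cell death). Active: <10.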 Values without a mark were called inactive. Activity calls are given as the source filed them.

Experiments:
Assay in all cases: NCI-60 one-dose screen, 48 h (100 = growth as untreated, 0 = no growth, -100 = all killed)
Conditions in all cases: 10 µM
[1] = system: DU-145 prostate
[2] = system: K-562 leukemia
[3] = system: MALME-3M melanoma
[4] = system: MDA-MB-231 breast
[5] = system: RXF 393 renal
[6] = system: SF-268 CNS
[7] = system: SF-539 CNS
[8] = system: UACC-257 melanoma
[9] = system: M14 melanoma
[10] = system: SF-295 CNS

C#CC(C(C)C)N(CCO)CCCC (centres undefined)
growth [1]: 112%
growth [2]: 102%
growth [3]: 116%
growth [4]: 113%
growth [5]: 100%
growth [6]: 102%
growth [7]: 90.4%
growth [8]: 97.4%

Cc1ccccc1C1N=C2Oc3ccccc3C=C2C(=O)N1 (centres undefined)
growth [1]: 20.4%
growth [2]: 24.2%
growth [3]: 51.8%
growth [4]: 32.5%
growth [5]: -4.6% (active)
growth [6]: 53.7%
growth [7]: -5.32% (active)
growth [8]: 56.2%
growth [9]: -24.7% (active)

CCOC(=O)CCCC(=O)OCC
growth [1]: 103%
growth [2]: 101%
growth [3]: 95.7%
growth [4]: 100%
growth [6]: 96.7%
growth [10]: 101%
growth [7]: 98.4%
growth [8]: 99%
growth [9]: 99.2%

CC(=O)Nc1cccc(NC(C)=O)n1
growth [1]: 110%
growth [2]: 96.6%
growth [3]: 91.5%
growth [4]: 107%
growth [6]: 100%
growth [10]: 108%
growth [7]: 103%
growth [8]: 102%
growth [9]: 103%

COc1cc2c3cc1Oc1c(OC)c(OC)cc4c1C(Cc1ccc(O)c(c1)Oc1ccc(cc1)CC3N(C)CC2)N(C)CC4 (centres undefined)
growth [1]: 33.4%
growth [2]: 0.419% (active)
growth [3]: -79.3% (active)
growth [4]: -24.1% (active)
growth [5]: -14.9% (active)
growth [6]: 36.2%
growth [7]: -23.5% (active)
growth [8]: -62.2% (active)
growth [9]: -77.8% (active)

CCCC[P+](c1ccccc1)(c1ccccc1)c1ccccc1
growth [1]: 62.5%
growth [2]: 24.4%
growth [3]: 41%
growth [4]: 84.3%
growth [5]: 102%
growth [6]: 67.2%
growth [7]: 64.5%
growth [8]: 17%
growth [9]: 54.9%

C/C(=N\O)C1(O)CCCCC1
growth [1]: 100%
growth [2]: 106%
growth [3]: 114%
growth [4]: 94.7%
growth [6]: 82.7%
growth [10]: 110%
growth [7]: 99.2%
growth [8]: 98.3%
growth [9]: 110%

COc1ccccc1N1CCN(C(=S)Nc2ccccc2)CC1
growth [1]: 100%
growth [2]: 81.8%
growth [3]: 97.3%
growth [4]: 101%
growth [5]: 100%
growth [6]: 99.3%
growth [7]: 106%
growth [9]: 100%

O=C(Cc1ccccc1)Cc1ccccc1
growth [1]: 113%
growth [2]: 110%
growth [3]: 115%
growth [4]: 109%
growth [6]: 103%
growth [10]: 108%
growth [7]: 101%
growth [8]: 93.1%

CCCCC(=O)c1ccc(OC)cc1
growth [1]: 104%
growth [2]: 105%
growth [3]: 94%
growth [4]: 109%
growth [6]: 107%
growth [10]: 92%
growth [7]: 110%
growth [8]: 91.2%
growth [9]: 99.4%

O=P(O)(O)OCC(O)CO (centres undefined)
growth [1]: 107%
growth [2]: 113%
growth [3]: 110%
growth [4]: 111%
growth [5]: 107%
growth [6]: 108%
growth [7]: 105%
growth [8]: 102%
growth [9]: 101%

CC(CC(=O)c1ccccc1)c1ccccc1 (centres undefined)
growth [1]: 112%
growth [2]: 102%
growth [3]: 93%
growth [4]: 119%
growth [6]: 110%
growth [10]: 95.8%
growth [7]: 105%
growth [8]: 94.1%
growth [9]: 119%

CC(C)CCCC(=O)O
growth [1]: 111%
growth [2]: 135%
growth [3]: 98.5%
growth [4]: 123%
growth [5]: 93%
growth [6]: 106%
growth [7]: 98.5%
growth [8]: 117%
growth [9]: 119%

NCCCN
growth [1]: 107%
growth [2]: 103%
growth [3]: 95.5%
growth [4]: 106%
growth [5]: 115%
growth [6]: 103%
growth [7]: 102%
growth [9]: 112%

CC(=O)c1ccc(N=C(C#N)C2=C(O)c3ccccc3C2=O)cc1
growth [1]: 113%
growth [2]: 85.5%
growth [3]: 114%
growth [4]: 106%
growth [6]: 101%
growth [10]: 102%
growth [7]: 107%
growth [8]: 94.2%
growth [9]: 105%

c1ccc(CN2COc3c(ccc4c3OCN(Cc3ccccc3)C4)C2)cc1
growth [1]: 25.3%
growth [2]: 3.62% (active)
growth [3]: 28.4%
growth [4]: 1.06% (active)
growth [6]: 15.1%
growth [10]: 0.773% (active)
growth [7]: -21.5% (active)
growth [8]: 12.1%
growth [9]: -0.269% (active)

COC(=O)c1cc(-c2ccc(Cl)c(Cl)c2)[nH]c(=O)c1C#N
growth [1]: 108%
growth [2]: 108%
growth [3]: 89.1%
growth [5]: 109%
growth [6]: 102%
growth [10]: 96.1%
growth [7]: 101%
growth [8]: 98.4%
growth [9]: 99.2%

COC(=O)C(C)Oc1ccc(OC#N)cc1 (centres undefined)
growth [1]: 105%
growth [2]: 94.1%
growth [3]: 93.1%
growth [5]: 101%
growth [6]: 98.9%
growth [10]: 96.3%
growth [7]: 94.6%
growth [8]: 104%
growth [9]: 101%

COc1ccc(-c2cc(-c3cc(-c4ccc(OC)cc4)nc(N)n3)nc(N)n2)cc1
growth [1]: 102%
growth [2]: 98.9%
growth [3]: 91.2%
growth [5]: 101%
growth [6]: 102%
growth [10]: 96.2%
growth [7]: 98.1%
growth [8]: 99.4%
growth [9]: 104%

COc1ccc(C2OC(N)=C(O)C2=O)cc1OC (centres undefined)
growth [1]: 109%
growth [2]: 94.6%
growth [3]: 95.5%
growth [5]: 110%
growth [6]: 101%
growth [10]: 99.9%
growth [7]: 90.9%
growth [8]: 106%
growth [9]: 111%

CC(=O)CC(=O)N(C)C
growth [1]: 104%
growth [2]: 101%
growth [3]: 98.7%
growth [5]: 110%
growth [6]: 101%
growth [10]: 95.8%
growth [7]: 97.6%
growth [8]: 99.3%
growth [9]: 107%

CCS(=O)(=O)CCCl
growth [1]: 96.8%
growth [2]: 93%
growth [3]: 93.3%
growth [5]: 105%
growth [6]: 106%
growth [10]: 102%
growth [7]: 104%
growth [8]: 94.5%
growth [9]: 94.4%

O=C(Cc1nc2ccc([N+](=O)[O-])cc2nc1CC(=O)c1cccnc1)c1cccnc1
growth [1]: 76.5%
growth [2]: 70.7%
growth [3]: 68.5%
growth [5]: 20.1%
growth [6]: 47%
growth [10]: 54.5%
growth [7]: 30.1%
growth [8]: 78.6%
growth [9]: 82.8%

CC1(O)OC(COc2ccc(Cl)cc2)COC1O (centres undefined)
growth [1]: 108%
growth [2]: 104%
growth [3]: 99.2%
growth [5]: 107%
growth [6]: 104%
growth [10]: 103%
growth [7]: 97.3%
growth [8]: 95.7%
growth [9]: 109%

O=C1C=CC2=C3c4cc(O)c(O)cc4CC3(O)COC2=C1O (centres undefined)
growth [1]: 119%
growth [2]: 108%
growth [3]: 124%
growth [4]: 99.1%
growth [6]: 107%
growth [10]: 107%
growth [7]: 90%
growth [9]: 102%

O=C1NC(=O)C2C(=O)NC(=O)C1C21CCc2ccccc21 (centres undefined)
growth [1]: 115%
growth [2]: 98.2%
growth [3]: 102%
growth [5]: 99.3%
growth [6]: 111%
growth [10]: 102%
growth [7]: 93.7%
growth [8]: 107%
growth [9]: 103%

CN(C)CCC(=O)c1ccc(O)cc1
growth [1]: 104%
growth [2]: 104%
growth [3]: 108%
growth [5]: 112%
growth [6]: 95.5%
growth [10]: 106%
growth [7]: 104%
growth [8]: 105%

O=C(N/N=C\c1cc(Br)cc(Br)c1O)N/N=C/c1cc(Br)cc(Br)c1O
growth [1]: 75.2%
growth [2]: 22.9%
growth [3]: 70.2%
growth [4]: 72%
growth [6]: 51.1%
growth [10]: 6.45% (active)
growth [7]: 35.5%
growth [9]: 55.2%

COC(=O)/C=C1\Sc2cc(F)ccc2NC1=O
growth [1]: 126%
growth [2]: 91.2%
growth [3]: 102%
growth [4]: 107%
growth [6]: 110%
growth [10]: 118%
growth [7]: 104%
growth [8]: 91%
growth [9]: 93.3%
